Measured values from PubChem BioAssay (EPA / NIEHS).
Results filed as inconclusive are left out. Activity calls are given as the source filed them. The calls were made as follows, unless noted: active = hit-call score of the fitted dose curve at least 0.9, where 1 is the maximum; inconclusive = response in the unintended direction; inactive = score below 0.9.

How the values were obtained:
[1] = ATG_TCF_b_cat_CIS: Attagene CIS-FACTORIAL HepG2 Assay for human T-Cell-Factor with beta-catenin (TCF/b-cat) (AID 2282965; active = hit-call score of the fitted dose curve at least 0.9, where 1 is the maximum; inactive = score below 0.9); conditions: HepG2 TCF/beta-catenin cis-reporter transcription, actives raise or lower the signal
In short: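 Endogenous TCF/LEF activity read as reporter transcript level via RT-PCR and capillary electrophoresis fluorescence in transfected HepG2, 24 h exposure; gain or loss of signal fitted against DMSO controls.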

[2] = ATG_TAL_CIS: Attagene CIS-FACTORIAL HepG2 Assay for human TAL Basal Promoter (AID 2282966; active = hit-call score of the fitted dose curve at least 0.9, where 1 is the maximum; inactive = score below 0.9;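 also: background control endpoint measuring basal TAL promoter reporter mRNA not a specific factor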); conditions: HepG2 Attagene cis-factorial TAL promoter reporter; actives raise or lower the signal
In short: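 Background-control endpoint: basal TAL promoter reporter transcripts in transiently transfected HepG2, measured 24 h after dosing. Read-out by RT-PCR with fluorescent primer extension and capillary electrophoresis; gain or loss of signal fitted relative to DMSO.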

[3] = ATG_TGFb_CIS: Attagene CIS-FACTORIAL HepG2 Assay for human Transforming Growth Factor (TGF) (AID 2282967; active = hit-call score of the fitted dose curve at least 0.9, where 1 is the maximum; inactive = score below 0.9); conditions: HepG2 Attagene CIS TGFb reporter, mRNA transcription; actives raise or lower the signal
In short: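 Liver HepG2 line, cis-factorial reporter panel, 24 h dosing. Quantitation: RT-PCR products labeled with 6-FAM, cut with HpaI, resolved by capillary electrophoresis; DMSO-referenced bidirectional analysis.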

[4] = ATG_VDRE_CIS: Attagene CIS-FACTORIAL HepG2 Assay for human Vitamin D Receptor Element (VDRE) (AID 2282968; active = hit-call score of the fitted dose curve at least 0.9, where 1 is the maximum; inactive = score below 0.9); conditions: HepG2 VDRE cis-reporter transcription, actives raise or lower the signal
In short: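 Measures endogenous factor activity through cis-element-driven reporter transcripts in transiently transfected HepG2. Cells are treated 24 h; reporter mRNA is quantified by RT-PCR and capillary electrophoresis; fitting is bidirectional.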

[5] = target: Nuclear receptor subfamily 1 group I member 3 (Homo sapiens) (UniProt Q14994); assay: ATG_CAR_TRANS: Attagene TRANS-FACTORIAL HepG2 Assay for human Constitutive Androstane Receptor (CAR) (AID 2282969); conditions: HepG2 Attagene TRANS-FACTORIAL CAR reporter;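 also: activators raise reporter mRNA above DMSO so AC50 marks induction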
Sequence of Nuclear receptor subfamily 1 group I member 3 (Homo sapiens) (Q14994 whole entry, looked up, the tested form may be a part): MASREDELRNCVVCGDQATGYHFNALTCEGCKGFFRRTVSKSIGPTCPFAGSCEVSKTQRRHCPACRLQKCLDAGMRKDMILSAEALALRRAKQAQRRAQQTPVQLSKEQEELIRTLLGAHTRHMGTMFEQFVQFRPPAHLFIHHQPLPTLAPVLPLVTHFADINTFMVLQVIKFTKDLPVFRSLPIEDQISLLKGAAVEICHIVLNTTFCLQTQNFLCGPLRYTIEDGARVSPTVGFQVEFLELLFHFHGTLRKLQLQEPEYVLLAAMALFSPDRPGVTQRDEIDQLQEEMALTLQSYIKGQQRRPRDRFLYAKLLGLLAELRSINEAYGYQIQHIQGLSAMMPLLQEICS
In short: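 Signal is reporter mRNA induction relative to DMSO, measured 24 h after dosing by RT-PCR with fluorescent primer extension and capillary electrophoresis. Human HepG2 liver cells carried transiently transfected chimeric NR-Gal4/GAL4-UAS reporter constructs.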

[6] = target: Estrogen receptor (Homo sapiens) (UniProt P03372); assay: ATG_ERa_TRANS: Attagene TRANS-FACTORIAL HepG2 Assay for human Estrogen Receptor alpha (ERa) (AID 2282970); conditions: HepG2 Attagene TRANS ERa GAL4 reporter, mRNA
Sequence of Estrogen receptor (Homo sapiens) (P03372 whole entry, looked up, the tested form may be a part): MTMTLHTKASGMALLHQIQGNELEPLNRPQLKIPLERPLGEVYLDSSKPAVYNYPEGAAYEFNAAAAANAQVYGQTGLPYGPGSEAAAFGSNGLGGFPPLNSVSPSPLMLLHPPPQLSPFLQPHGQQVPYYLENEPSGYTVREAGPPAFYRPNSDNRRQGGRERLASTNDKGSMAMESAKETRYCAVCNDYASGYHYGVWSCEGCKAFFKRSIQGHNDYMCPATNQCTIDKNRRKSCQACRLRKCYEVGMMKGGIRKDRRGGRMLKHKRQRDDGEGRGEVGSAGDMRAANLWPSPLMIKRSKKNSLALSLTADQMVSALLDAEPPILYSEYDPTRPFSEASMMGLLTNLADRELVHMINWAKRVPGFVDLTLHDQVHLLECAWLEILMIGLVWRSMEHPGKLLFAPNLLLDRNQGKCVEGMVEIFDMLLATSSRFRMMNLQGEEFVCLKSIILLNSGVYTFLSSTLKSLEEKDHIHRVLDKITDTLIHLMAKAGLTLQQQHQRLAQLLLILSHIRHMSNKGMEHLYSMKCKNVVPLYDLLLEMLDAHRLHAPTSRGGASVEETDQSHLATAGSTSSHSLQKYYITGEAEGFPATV
In short: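 Reporter transcripts were measured 24 h after dosing by RT-PCR with fluorescent primer extension and capillary electrophoresis. The system is transiently transfected HepG2 expressing exogenous NR-Gal4 chimeras driving GAL4-UAS reporters; DMSO is the baseline.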

[7] = target: X-box-binding protein 1 (Homo sapiens) (UniProt P17861); assay: ATG_Xbp1_CIS: Attagene CIS-FACTORIAL HepG2 Assay for human X-box Binding Protein 1 (XBP1) (AID 2282972; active = hit-call score of the fitted dose curve at least 0.9, where 1 is the maximum; inactive = score below 0.9); conditions: HepG2 XBP1 cis-element reporter, Attagene multiplex; actives raise or lower the signal
Sequence of X-box-binding protein 1 (Homo sapiens) (P17861 whole entry, looked up): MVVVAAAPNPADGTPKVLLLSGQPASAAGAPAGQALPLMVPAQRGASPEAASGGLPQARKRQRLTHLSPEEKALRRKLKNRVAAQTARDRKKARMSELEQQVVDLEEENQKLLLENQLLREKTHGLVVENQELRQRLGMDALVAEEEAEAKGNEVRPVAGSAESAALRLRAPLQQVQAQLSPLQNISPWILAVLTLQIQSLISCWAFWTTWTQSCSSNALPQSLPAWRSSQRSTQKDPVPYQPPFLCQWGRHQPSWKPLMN
In short: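 Changes in reporter transcript abundance, read by RT-PCR and capillary electrophoresis, reflect endogenous transcription factor activity. Transfected HepG2 cells received compound for 24 hours; DMSO defined baseline for bidirectional analysis.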

[8] = target: Oxysterols receptor LXR-beta (Homo sapiens) (UniProt P55055); assay: ATG_LXRb_TRANS: Attagene TRANS-FACTORIAL HepG2 Assay for human Liver X Receptor beta (LXRb) (AID 2282981); conditions: HepG2 Attagene TRANS GAL4-LXRb reporter, mRNA
Sequence of Oxysterols receptor LXR-beta (Homo sapiens) (P55055 whole entry, looked up, the tested form may be a part): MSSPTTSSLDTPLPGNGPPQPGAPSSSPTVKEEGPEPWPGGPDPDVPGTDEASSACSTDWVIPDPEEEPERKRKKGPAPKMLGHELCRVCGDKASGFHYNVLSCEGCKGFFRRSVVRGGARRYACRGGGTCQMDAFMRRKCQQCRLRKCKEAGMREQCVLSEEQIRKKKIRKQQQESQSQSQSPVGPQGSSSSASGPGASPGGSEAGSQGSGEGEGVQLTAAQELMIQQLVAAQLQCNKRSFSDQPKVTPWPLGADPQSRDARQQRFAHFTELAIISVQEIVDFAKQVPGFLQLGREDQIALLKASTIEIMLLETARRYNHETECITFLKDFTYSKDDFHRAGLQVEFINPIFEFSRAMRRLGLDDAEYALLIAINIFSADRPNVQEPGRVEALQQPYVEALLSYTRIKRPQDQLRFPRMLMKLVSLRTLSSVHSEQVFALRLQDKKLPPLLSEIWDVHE
In short: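 After 24 h of chemical treatment, transfected HepG2 cells yield total RNA; reporter cDNA is PCR-amplified, FAM-labelled, HpaI-cut and run on capillary electrophoresis. Signal reflects chimeric LXRb-Gal4 activity on GAL4-UAS reporters.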

[9] = target: Hepatocyte nuclear factor 4-alpha (Homo sapiens) (UniProt P41235); assay: ATG_HNF4a_TRANS: Attagene TRANS-FACTORIAL HepG2 Assay for human Hepatocyte Nuclear Factor 4 alpha (HNF4a) (AID 2282982); conditions: HepG2 HNF4a transactivation reporter, mRNA readout
Sequence of Hepatocyte nuclear factor 4-alpha (Homo sapiens) (P41235 whole entry, looked up): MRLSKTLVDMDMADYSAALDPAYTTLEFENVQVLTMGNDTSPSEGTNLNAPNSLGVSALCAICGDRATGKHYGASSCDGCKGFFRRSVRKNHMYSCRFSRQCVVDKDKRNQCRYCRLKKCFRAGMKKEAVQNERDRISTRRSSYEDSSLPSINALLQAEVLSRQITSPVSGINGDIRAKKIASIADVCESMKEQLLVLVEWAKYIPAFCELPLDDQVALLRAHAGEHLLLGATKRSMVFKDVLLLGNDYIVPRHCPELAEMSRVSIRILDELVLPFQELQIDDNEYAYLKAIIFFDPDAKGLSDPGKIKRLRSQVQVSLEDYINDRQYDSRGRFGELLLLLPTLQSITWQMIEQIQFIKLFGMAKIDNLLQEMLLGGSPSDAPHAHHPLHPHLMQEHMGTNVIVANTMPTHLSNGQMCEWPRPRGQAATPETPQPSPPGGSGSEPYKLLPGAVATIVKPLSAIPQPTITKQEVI
In short: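 Multiplexed reporter assay: transfected HepG2, 24 h exposure, total RNA → oligo(dT) RT → PCR → 6-FAM extension → HpaI digest → CE fluorescence. DMSO = negative control.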

[10] = ATG_M_06_TRANS: Attagene TRANS-FACTORIAL HepG2 Assay for M06 Transcription Factor (Internal Marker) (AID 2282983); conditions: HepG2 Attagene TRANS M06 internal marker reporter
In short: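 Background-control reporter readout: after 24 h chemical exposure of transiently transfected HepG2 (GAL4-UAS reporter units), mRNA quantified by RT-PCR with fluorescent labeling and capillary electrophoresis. Gain-of-signal fitting against DMSO baseline.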

[11] = target: Transcriptional activator Myb (Homo sapiens) (UniProt P10242); assay: ATG_Myb_CIS: Attagene CIS-FACTORIAL HepG2 Assay for human Myeloblastosis (Myb) Proto-Oncogene Transcription Factor (AID 2282986; active = hit-call score of the fitted dose curve at least 0.9, where 1 is the maximum; inactive = score below 0.9); conditions: HepG2 Attagene CIS-FACTORIAL Myb reporter transcription; actives raise or lower the signal
Sequence of Transcriptional activator Myb (Homo sapiens) (P10242 whole entry, looked up): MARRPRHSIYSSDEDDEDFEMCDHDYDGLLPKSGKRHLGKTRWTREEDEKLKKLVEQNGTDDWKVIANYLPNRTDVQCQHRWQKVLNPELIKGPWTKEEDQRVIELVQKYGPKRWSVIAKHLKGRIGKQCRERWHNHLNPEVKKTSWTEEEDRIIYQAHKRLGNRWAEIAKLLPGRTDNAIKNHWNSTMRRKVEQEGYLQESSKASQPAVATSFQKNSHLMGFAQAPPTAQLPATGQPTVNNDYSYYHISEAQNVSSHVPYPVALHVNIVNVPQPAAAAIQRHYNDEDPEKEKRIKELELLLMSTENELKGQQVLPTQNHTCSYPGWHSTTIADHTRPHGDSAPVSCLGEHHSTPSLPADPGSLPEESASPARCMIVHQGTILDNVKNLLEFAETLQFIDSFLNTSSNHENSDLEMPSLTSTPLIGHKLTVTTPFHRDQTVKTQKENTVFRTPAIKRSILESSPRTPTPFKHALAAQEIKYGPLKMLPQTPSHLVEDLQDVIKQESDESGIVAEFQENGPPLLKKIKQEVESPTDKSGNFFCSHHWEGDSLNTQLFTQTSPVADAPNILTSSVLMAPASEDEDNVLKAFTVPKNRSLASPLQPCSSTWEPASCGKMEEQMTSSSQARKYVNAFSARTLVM
In short: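 HepG2 cells were transiently transfected with cis-regulated multiple reporter transcription units reflecting endogenous Myb activity, then exposed to compound for 24 hours. Reporter mRNA was measured by RT-PCR with capillary electrophoresis; bidirectional fitting versus DMSO baseline.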

[12] = target: Glucocorticoid receptor (Homo sapiens) (UniProt P04150); assay: ATG_GR_TRANS: Attagene TRANS-FACTORIAL HepG2 Assay for human Glucocorticoid Receptor (GR) (AID 2282978); conditions: HepG2 Attagene TRANS GR reporter, mRNA transcription;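 also: activators score as hits since higher reporter transcript over DMSO is fitted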
In short: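 HepG2 cells transiently transfected with multiplexed reporter units in which chimeric NR-GAL4 proteins drive GAL4-UAS reporters; 24 h compound exposure. Reporter mRNA measured by RT-PCR, 6-FAM labelling, HpaI digestion and capillary electrophoresis; gain-of-signal fitted versus DMSO.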

[13] = target: Oxysterols receptor LXR-alpha (Homo sapiens) (UniProt Q13133); assay: ATG_LXRa_TRANS: Attagene TRANS-FACTORIAL HepG2 Assay for human Liver X Receptor alpha (LXRa) (AID 2282980); conditions: HepG2 Attagene TRANS reporter, LXRa transactivation
Sequence of Oxysterols receptor LXR-alpha (Homo sapiens) (Q13133 whole entry, looked up, the tested form may be a part): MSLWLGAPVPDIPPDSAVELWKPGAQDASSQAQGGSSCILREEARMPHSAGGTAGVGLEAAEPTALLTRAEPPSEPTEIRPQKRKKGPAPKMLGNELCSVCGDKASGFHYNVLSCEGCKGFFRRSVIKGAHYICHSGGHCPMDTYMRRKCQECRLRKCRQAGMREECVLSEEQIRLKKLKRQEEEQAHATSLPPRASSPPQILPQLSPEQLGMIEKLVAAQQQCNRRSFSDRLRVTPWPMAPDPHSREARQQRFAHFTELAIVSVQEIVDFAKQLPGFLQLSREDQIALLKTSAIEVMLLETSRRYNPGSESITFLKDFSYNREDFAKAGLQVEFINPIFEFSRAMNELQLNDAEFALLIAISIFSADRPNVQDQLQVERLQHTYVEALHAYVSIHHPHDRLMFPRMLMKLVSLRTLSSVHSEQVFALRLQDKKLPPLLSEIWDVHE
In short: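 Chemical-induced reporter mRNA measured by RT-PCR with fluorescent labelling and capillary electrophoresis after 24 h dosing of transiently transfected HepG2 cells expressing exogenous NR-Gal4 chimeras; increases scored against DMSO baseline.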

[14] = ATG_M_32_TRANS: Attagene TRANS-FACTORIAL HepG2 Assay for M32 Transcription Factor (Internal Marker) (AID 2282984); conditions: HepG2 Attagene TRANS M32 internal marker reporter
In short: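 Cell-based TRANS-format assay in HepG2: exogenous chimeric GAL4 reporter units transiently expressed, compounds applied 24 h. Reporter mRNA detected by RT-PCR plus capillary electrophoresis; this readout is an internal background marker.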

[15] = target: Nuclear receptor subfamily 4 group A member 2 (Homo sapiens) (UniProt P43354); assay: ATG_NURR1_TRANS: Attagene TRANS-FACTORIAL HepG2 Assay for human Nuclear Receptor Related Protein 1 (NURR1) (AID 2282985); conditions: HepG2 Attagene TRANS reporter, mRNA readout
Sequence of Nuclear receptor subfamily 4 group A member 2 (Homo sapiens) (P43354 whole entry, looked up, the tested form may be a part): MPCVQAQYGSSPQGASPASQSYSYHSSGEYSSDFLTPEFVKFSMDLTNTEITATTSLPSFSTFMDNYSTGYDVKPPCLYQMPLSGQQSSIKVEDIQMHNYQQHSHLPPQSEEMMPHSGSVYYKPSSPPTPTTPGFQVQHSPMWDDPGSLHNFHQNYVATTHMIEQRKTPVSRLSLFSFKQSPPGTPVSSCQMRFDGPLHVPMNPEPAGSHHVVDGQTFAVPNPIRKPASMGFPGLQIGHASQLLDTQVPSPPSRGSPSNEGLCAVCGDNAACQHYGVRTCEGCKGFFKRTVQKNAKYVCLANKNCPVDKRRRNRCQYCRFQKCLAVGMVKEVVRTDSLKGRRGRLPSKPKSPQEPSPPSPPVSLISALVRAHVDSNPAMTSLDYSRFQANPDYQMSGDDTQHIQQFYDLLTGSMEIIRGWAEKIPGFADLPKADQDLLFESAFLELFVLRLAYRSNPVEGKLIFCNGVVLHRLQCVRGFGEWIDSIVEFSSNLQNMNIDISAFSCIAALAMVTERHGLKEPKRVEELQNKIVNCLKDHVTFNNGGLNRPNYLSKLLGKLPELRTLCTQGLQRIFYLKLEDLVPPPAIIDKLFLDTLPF
In short: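 Measures transcriptional activation by an exogenous NR-Gal4 chimera in transfected HepG2 liver cells. After 24 h, reporter RNA is reverse-transcribed, amplified and resolved by capillary electrophoresis; DMSO defines baseline.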

[16] = ATG_GAL4_TRANS: Attagene TRANS-FACTORIAL HepG2 Assay for GAL4 (Internal Marker) (AID 2282976); conditions: HepG2 Attagene TRANS GAL4 internal marker reporter
In short: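 In transfected human HepG2 liver cells dosed 24 h, GAL4 reporter mRNA serves as a baseline marker. Detection by RT-PCR with fluorescent capillary electrophoresis, activity fitted upward relative to DMSO.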

[17] = target: Bile acid receptor (Homo sapiens) (UniProt Q96RI1); assay: ATG_FXR_TRANS: Attagene TRANS-FACTORIAL HepG2 Assay for Farnesoid X Receptor (FXR) (AID 2282979); conditions: HepG2 Attagene TRANS FXR-GAL4 reporter transcription;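 also: hits raise reporter mRNA above DMSO so AC50 marks FXR activation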
Sequence of Bile acid receptor (Homo sapiens) (Q96RI1 whole entry, looked up, the tested form may be a part): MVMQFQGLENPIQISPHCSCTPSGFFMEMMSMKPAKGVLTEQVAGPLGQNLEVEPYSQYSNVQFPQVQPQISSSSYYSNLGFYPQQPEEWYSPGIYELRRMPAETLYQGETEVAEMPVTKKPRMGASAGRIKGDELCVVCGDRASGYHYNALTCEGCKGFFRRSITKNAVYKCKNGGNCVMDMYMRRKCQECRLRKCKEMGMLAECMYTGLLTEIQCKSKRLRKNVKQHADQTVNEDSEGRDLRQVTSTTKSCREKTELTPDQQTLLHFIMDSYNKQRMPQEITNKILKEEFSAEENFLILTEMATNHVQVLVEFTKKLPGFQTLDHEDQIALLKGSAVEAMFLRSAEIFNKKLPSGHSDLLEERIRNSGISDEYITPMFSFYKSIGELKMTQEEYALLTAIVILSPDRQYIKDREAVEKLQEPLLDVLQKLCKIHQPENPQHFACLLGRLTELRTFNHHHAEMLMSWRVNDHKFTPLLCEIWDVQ
In short: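 Reporter transcripts from transfected HepG2 cells were measured 24 h after dosing, using RT-PCR with capillary electrophoresis of 6-FAM-labelled fragments. The read-out reflects activity of exogenous FXR-Gal4 chimera on GAL4-UAS units, with induction relative to DMSO.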

[18] = ATG_M_19_TRANS: Attagene TRANS-FACTORIAL HepG2 Assay for M19 Transcription Factor (Internal Marker) (AID 2282974); conditions: HepG2 Attagene TRANS-FACTORIAL M19 internal marker reporter
In short: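 HepG2 cells transiently transfected with multiple GAL4-UAS reporter transcription units were exposed to chemicals for 24 h. Reporter mRNA was read by RT-PCR, 6-FAM primer extension, HpaI digestion and capillary electrophoresis; gain of signal fitted relative to DMSO.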

[19] = target: Steroid hormone receptor ERR1 (Homo sapiens) (UniProt P11474); assay: ATG_ERRa_TRANS: Attagene TRANS-FACTORIAL HepG2 Assay for human Estrogen-Related Receptor alpha (ERRa) (AID 2282971); conditions: HepG2 Attagene TRANS reporter, ERRa transactivation
Sequence of Steroid hormone receptor ERR1 (Homo sapiens) (P11474 whole entry, looked up, the tested form may be a part): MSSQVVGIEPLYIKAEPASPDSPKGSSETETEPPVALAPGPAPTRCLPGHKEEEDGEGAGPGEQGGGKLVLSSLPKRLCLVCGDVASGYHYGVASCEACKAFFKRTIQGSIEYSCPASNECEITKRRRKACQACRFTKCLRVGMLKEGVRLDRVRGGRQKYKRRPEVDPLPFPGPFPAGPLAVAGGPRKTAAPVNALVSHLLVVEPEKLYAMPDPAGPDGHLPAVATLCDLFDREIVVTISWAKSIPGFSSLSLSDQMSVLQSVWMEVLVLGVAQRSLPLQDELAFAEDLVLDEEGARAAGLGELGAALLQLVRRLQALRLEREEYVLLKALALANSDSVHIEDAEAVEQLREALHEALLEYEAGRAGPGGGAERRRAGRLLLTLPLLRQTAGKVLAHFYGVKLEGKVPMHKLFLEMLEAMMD
In short: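 Reporter transcripts from ERRa-Gal4 chimera activity measured in transiently transfected human HepG2 cells 24 hours after dosing, using RT-PCR with 6-FAM primer extension, HpaI digestion and capillary electrophoresis; DMSO is baseline.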

[20] = target: Estrogen-related receptor gamma (Homo sapiens) (UniProt P62508); assay: ATG_ERRg_TRANS: Attagene TRANS-FACTORIAL HepG2 Assay for human Estrogen-Related Receptor gamma (ERRg) (AID 2282977); conditions: HepG2 Attagene TRANS reporter, ERRg transactivation;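 also: hits increase reporter signal over DMSO so potencies reflect activators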
In short: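 Exogenous NR-Gal4 chimera activity was assessed in HepG2 cells bearing transfected GAL4-UAS reporters. After 24 h dosing, total RNA underwent RT-PCR, fluorescent primer extension and HpaI digestion before capillary electrophoresis, with gain of signal scored against DMSO.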

Measured: AC50

CC(C)(C)c1cc(CCC(=O)OCC(COC(=O)CCc2cc(C(C)(C)C)c(O)c(C(C)(C)C)c2)(COC(=O)CCc2cc(C(C)(C)C)c(O)c(C(C)(C)C)c2)COC(=O)CCc2cc(C(C)(C)C)c(O)c(C(C)(C)C)c2)cc(C(C)(C)C)c1O
inactive: [1] | [2] | [3] | [4] | [5] | [7] | [8] | [9] | [10] | [11]
active: [6] 21.8 µM

Cc1cc(C)c(O)c(C(C)(C)C)c1
inactive: [1] | [2] | [3] | [5] | [7] | [12] | [13] | [14] | [15] | [11]
active: [4] 25.9 µM

CCCCCCCCn1sc(Cl)c(Cl)c1=O
inactive: [1] | [2] | [3] | [4] | [5] | [6] | [7] | [16] | [12] | [8] | [15]
active: [11] 20.4 µM

CC(C)(C)C(=O)C1C(=O)c2ccccc2C1=O
active: [4] 42.2 µM
inactive: [1] | [2] | [3] | [5] | [6] | [17] | [13] | [8] | [9] | [10] | [15] | [11]

OCCC(O)CO (configuration not stated)
inactive: [1] | [2] | [3] | [4] | [6] | [7] | [18] | [16] | [12] | [17] | [11]

Cc1cc(=O)[nH]c(C(C)C)n1
inactive: [1] | [2] | [3] | [4] | [5] | [19] | [7] | [16] | [12] | [13] | [8] | [9] | [14] | [15] | [11]

CCC/C=C/CO
inactive: [1] | [2] | [3] | [4] | [5] | [7] | [18] | [16] | [12] | [17] | [9] | [14]

Cc1cc(O)c(C(C)(C)C)cc1C(C)(C)C
active: [3] 2.2 µM | [13] 2.99 µM | [8] 4.8 µM | [15] 5.29 µM
inactive: [1] | [2] | [4] | [5] | [12] | [17] | [11]

Cc1ccc2c(c1)OCC(=O)CO2
inactive: [1] | [2] | [3] | [4] | [6] | [19] | [7] | [20] | [12] | [17] | [13] | [8] | [11]
